According to the supplement of paper PMC10849652:
About 8,800 targets were measured; listed, in parts, are those with a hit and a random draw of the rest. About 0.5% of all pairs of compound and target were hits. Values without a mark were called inactive.

Compound: CCn1c(C(=O)N(C2CC2)C2CC2)cc2c3c(ncn3C)c(Nc3cc(C)n(C)n3)nc21
Test: log2 fold change, soluble protein after heating vs DMSO (PISA); higher = thermal stabilisation; K562 lysate, 10 uM; active = over 0.2 and 3.5 SD of the protein, either way, in both replicates (recomputed)
Procedure, shortened: (§1)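 A 30 min treatment with 10 μM compound was applied to crude K562 extract at 1 mg/mL protein in PBS pH 7.4 with 1 mM MgCl2. Heating for 3 min spanned 48°C-58°C, after which aliquots were pooled, adjusted to 0.5% NP-40 at 4°C and spun at 21,000xg for 90 min. TMTpro 16plex LC-MS/MS of the supernatant, with channel sums equalised, gave values recorded as log-two fold change in thermal stability against solvent controls, from duplicates.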

Sequence of UniProt O76041 (O76041 whole entry, looked up): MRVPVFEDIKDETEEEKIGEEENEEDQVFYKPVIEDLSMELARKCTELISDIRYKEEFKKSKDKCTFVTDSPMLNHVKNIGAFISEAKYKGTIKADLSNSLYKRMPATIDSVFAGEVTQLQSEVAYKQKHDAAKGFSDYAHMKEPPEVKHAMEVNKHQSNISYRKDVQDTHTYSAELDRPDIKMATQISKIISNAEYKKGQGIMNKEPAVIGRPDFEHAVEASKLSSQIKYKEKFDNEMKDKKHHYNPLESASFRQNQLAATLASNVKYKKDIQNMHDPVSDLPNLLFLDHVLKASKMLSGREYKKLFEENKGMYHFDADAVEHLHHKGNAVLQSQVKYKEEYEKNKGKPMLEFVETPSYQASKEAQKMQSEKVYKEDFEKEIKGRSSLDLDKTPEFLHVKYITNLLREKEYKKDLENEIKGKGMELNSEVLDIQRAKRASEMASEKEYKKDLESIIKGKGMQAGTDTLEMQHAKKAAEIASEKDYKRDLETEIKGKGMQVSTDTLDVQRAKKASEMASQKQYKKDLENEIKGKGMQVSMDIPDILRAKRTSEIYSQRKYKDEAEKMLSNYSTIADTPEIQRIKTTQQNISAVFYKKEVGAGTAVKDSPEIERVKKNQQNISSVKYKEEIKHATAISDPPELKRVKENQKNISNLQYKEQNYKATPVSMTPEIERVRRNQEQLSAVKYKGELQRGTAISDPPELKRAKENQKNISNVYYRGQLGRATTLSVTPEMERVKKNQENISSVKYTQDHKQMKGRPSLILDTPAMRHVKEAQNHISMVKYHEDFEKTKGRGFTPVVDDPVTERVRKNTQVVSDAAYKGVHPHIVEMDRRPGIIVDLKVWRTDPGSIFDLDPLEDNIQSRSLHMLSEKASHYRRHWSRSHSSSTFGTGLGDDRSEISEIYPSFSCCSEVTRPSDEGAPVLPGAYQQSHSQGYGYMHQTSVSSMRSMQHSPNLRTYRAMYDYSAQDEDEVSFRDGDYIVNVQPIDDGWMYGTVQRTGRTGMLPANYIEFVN
Sequence of UniProt Q9HBL8 (Q9HBL8 whole entry, looked up): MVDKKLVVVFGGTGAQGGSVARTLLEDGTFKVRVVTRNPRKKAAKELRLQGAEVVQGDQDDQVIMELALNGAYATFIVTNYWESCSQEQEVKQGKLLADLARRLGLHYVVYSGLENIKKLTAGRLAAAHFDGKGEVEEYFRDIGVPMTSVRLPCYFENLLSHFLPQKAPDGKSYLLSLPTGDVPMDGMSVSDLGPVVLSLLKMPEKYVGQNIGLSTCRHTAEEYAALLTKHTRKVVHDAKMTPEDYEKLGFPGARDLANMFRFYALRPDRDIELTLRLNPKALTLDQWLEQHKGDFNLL
Sequence of UniProt Q9NX02 (Q9NX02 whole entry, looked up): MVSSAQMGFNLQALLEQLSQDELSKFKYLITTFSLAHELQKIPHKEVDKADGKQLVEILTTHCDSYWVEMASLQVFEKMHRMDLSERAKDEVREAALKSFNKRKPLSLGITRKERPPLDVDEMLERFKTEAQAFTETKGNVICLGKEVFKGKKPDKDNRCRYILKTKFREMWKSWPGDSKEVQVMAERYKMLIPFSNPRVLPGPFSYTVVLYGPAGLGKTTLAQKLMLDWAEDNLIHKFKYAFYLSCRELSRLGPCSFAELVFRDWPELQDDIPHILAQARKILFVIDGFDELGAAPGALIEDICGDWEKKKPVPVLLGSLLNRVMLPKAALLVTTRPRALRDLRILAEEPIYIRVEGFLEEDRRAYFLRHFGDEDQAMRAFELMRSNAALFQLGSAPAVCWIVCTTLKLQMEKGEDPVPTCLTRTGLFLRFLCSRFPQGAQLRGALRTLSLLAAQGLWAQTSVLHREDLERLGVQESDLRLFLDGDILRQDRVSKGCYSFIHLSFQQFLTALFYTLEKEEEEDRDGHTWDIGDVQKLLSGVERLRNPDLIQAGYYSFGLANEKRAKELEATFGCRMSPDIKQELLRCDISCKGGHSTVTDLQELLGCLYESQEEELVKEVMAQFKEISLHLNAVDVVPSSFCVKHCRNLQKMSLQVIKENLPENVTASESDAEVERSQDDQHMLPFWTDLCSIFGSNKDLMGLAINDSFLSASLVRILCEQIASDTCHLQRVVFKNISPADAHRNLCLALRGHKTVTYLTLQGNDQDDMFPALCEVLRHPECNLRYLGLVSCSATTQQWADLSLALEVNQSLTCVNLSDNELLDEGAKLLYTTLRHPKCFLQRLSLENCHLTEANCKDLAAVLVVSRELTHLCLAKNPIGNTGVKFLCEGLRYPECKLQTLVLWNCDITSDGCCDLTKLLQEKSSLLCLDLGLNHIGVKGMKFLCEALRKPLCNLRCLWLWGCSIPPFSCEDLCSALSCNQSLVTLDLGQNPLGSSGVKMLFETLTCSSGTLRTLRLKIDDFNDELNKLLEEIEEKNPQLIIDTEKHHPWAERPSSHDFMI
Sequence of UniProt Q9UBD5 (Q9UBD5 whole entry, looked up): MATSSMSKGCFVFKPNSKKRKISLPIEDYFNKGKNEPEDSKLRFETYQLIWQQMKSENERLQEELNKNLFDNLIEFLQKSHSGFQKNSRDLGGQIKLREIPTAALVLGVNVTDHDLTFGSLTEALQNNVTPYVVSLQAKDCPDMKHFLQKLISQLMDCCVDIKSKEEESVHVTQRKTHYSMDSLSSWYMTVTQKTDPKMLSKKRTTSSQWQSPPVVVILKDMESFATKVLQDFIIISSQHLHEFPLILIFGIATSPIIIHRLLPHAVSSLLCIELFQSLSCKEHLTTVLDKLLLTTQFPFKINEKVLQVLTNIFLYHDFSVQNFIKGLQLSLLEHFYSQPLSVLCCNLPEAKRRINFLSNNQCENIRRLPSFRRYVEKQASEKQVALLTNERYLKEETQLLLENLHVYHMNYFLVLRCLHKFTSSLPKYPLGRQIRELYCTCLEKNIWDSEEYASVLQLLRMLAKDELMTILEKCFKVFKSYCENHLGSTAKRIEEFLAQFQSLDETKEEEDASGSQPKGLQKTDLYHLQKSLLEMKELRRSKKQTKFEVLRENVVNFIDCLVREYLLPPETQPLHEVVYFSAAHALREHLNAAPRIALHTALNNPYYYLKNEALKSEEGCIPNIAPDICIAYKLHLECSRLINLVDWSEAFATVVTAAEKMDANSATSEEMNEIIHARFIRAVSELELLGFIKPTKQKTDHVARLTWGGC
Sequence of UniProt Q9H857 (Q9H857 whole entry, looked up): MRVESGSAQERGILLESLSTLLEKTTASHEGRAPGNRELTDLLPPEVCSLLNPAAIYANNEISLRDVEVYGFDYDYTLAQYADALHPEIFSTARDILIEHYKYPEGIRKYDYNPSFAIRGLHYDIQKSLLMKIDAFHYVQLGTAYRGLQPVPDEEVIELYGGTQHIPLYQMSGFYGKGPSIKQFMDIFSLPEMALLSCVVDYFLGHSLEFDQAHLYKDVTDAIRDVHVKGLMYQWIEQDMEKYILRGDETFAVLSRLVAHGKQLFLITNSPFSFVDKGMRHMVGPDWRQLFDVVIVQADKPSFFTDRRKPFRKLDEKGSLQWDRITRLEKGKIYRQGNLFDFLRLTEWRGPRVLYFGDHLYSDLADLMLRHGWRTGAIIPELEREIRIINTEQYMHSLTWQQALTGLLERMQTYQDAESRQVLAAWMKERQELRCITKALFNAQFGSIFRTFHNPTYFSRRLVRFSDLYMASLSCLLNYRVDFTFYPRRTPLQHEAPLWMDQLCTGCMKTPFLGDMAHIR
Sequence of UniProt Q9Y5N5 (Q9Y5N5 whole entry, looked up, one chain of several): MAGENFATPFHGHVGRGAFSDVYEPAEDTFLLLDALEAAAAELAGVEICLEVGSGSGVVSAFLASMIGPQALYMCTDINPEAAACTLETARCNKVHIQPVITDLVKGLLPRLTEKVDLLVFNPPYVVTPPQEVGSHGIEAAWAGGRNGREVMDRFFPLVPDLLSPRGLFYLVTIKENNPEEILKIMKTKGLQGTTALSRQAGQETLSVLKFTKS
Sequence of UniProt Q504Q3 (Q504Q3 whole entry, looked up): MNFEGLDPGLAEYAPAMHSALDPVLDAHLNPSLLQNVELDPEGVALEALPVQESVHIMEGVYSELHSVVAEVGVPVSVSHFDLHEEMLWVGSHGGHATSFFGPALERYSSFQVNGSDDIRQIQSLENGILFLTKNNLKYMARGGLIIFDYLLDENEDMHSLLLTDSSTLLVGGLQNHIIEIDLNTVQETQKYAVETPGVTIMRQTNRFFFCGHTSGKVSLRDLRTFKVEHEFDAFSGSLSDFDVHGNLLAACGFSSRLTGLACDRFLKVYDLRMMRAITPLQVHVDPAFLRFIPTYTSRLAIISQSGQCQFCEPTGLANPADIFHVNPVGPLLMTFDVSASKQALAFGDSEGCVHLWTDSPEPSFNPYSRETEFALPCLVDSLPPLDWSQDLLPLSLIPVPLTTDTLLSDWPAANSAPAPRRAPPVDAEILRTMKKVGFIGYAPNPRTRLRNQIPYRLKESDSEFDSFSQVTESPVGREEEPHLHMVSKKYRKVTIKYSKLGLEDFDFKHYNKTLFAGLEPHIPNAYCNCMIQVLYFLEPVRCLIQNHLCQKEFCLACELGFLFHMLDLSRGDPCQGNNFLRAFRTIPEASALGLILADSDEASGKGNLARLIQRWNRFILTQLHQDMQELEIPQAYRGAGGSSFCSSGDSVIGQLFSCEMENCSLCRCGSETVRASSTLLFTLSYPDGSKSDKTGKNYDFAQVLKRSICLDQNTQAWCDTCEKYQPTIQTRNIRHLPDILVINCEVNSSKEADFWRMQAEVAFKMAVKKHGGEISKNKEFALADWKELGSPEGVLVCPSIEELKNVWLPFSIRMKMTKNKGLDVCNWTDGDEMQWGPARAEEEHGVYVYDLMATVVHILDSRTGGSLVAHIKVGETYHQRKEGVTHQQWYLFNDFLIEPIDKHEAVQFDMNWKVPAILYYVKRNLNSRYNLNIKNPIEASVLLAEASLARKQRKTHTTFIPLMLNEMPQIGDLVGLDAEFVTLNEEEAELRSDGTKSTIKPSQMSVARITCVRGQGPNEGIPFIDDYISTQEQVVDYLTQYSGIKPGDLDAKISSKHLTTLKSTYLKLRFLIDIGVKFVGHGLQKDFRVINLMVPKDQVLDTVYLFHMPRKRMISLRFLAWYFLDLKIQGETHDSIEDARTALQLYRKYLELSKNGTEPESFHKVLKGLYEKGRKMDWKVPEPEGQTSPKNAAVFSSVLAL

Row | Target | log2 fold change
1 | MRPS12 (UniProt O15235) | 0.001
2 | NOSIP (UniProt Q9Y314) | -0.005
3 | N6AMT1 (UniProt Q9Y5N5) | 0.006
4 | NEBL isoform 2 (UniProt O76041) | -0.041
5 | NAT1 (UniProt P18440) | -0.012
6 | NUMBL (UniProt Q9Y6R0) | 0.189
7 | NDUFAF5 (UniProt Q5TEU4) | -0.103
8 | ORC3 isoform 2 (UniProt Q9UBD5) | -0.006
9 | PAK1 (UniProt Q13153) | -0.011
10 | OLA1 (UniProt Q9NTK5) | 0.04
11 | OARD1 (UniProt Q9Y530) | 0.022
12 | NIPBL (UniProt Q6KC79) | 0.04
13 | MTA1 (UniProt Q13330) | -0.003
14 | MYH11 isoform 2 (UniProt P35749) | 0.091
15 | PANK2 (UniProt Q9BZ23) | 0.002
16 | NPTN (UniProt Q9Y639) | -0.017
17 | NEBL (UniProt O76041) | -0.014
18 | NT5DC2 isoform 2 (UniProt Q9H857) | -0.01

Row | Target | log2 fold change
19 | NFATC1 (UniProt O95644) | 0.007
20 | NUP93 (UniProt Q8N1F7) | 0.044
21 | MTCH2 (UniProt Q9Y6C9) | -0.012
22 | MTA2 (UniProt O94776) | 0.025
23 | NONO (UniProt Q15233) | 0
24 | NCAPG2 (UniProt Q86XI2) | 0.025
25 | NF1 (UniProt P21359) | 0.031
26 | NIPSNAP3A (UniProt Q9UFN0) | -0.024
27 | PAN2 isoform 2 (UniProt Q504Q3) | 0.031
28 | NUP205 (UniProt Q92621) | 0.027
29 | NBN (UniProt O60934) | -0.003
30 | NCAPD2 (UniProt Q15021) | 0.022
31 | NEK9 (UniProt Q8TD19) | 0.004
32 | NMRAL1 (UniProt Q9HBL8) | 0.045
33 | OSBP2 (UniProt Q969R2) | -0.001
34 | NLRP2 (UniProt Q9NX02) | 0.041
35 | NUF2 (UniProt Q9BZD4) | 0.016
36 | NR3C1 isoform 3 (UniProt P04150) | 0.001

Compound: CCn1cc(-c2ccnc3[nH]c(-c4cccc(CN(C)C)c4)cc23)c(-c2ccc(NC(=O)N(C)C)cc2)n1
Test: as above
Procedure, shortened: as §1

Row | Target | log2 fold change
37 | MRPS12 (UniProt O15235) | -0.038
38 | NOSIP (UniProt Q9Y314) | -0.013
39 | N6AMT1 (UniProt Q9Y5N5) | -0.047
40 | NEBL isoform 2 (UniProt O76041) | -0.108
41 | NAT1 (UniProt P18440) | -0.149
42 | NUMBL (UniProt Q9Y6R0) | 0.032
43 | NDUFAF5 (UniProt Q5TEU4) | -0.052
44 | ORC3 isoform 2 (UniProt Q9UBD5) | -0.063
45 | PAK1 (UniProt Q13153) | 0.013
46 | OLA1 (UniProt Q9NTK5) | -0.135
47 | OARD1 (UniProt Q9Y530) | -0.056
48 | NIPBL (UniProt Q6KC79) | -0.004
49 | MTA1 (UniProt Q13330) | 0.013
50 | MYH11 isoform 2 (UniProt P35749) | 0.25 (active)
51 | PANK2 (UniProt Q9BZ23) | -0.167
52 | NPTN (UniProt Q9Y639) | -0.019
53 | NEBL (UniProt O76041) | 0.29 (active)
54 | NT5DC2 isoform 2 (UniProt Q9H857) | 0.034

Row | Target | log2 fold change
55 | NFATC1 (UniProt O95644) | -0.118
56 | NUP93 (UniProt Q8N1F7) | -0.048
57 | MTCH2 (UniProt Q9Y6C9) | -0.155
58 | MTA2 (UniProt O94776) | -0.021
59 | NONO (UniProt Q15233) | 0.076
60 | NCAPG2 (UniProt Q86XI2) | -0.139
61 | NF1 (UniProt P21359) | -0.035
62 | NIPSNAP3A (UniProt Q9UFN0) | 0.324
63 | PAN2 isoform 2 (UniProt Q504Q3) | 0.006
64 | NUP205 (UniProt Q92621) | -0.075
65 | NBN (UniProt O60934) | 0.043
66 | NCAPD2 (UniProt Q15021) | -0.037
67 | NEK9 (UniProt Q8TD19) | -0.046
68 | NMRAL1 (UniProt Q9HBL8) | -0.092
69 | OSBP2 (UniProt Q969R2) | -0.881 (active)
70 | NLRP2 (UniProt Q9NX02) | 0.031
71 | NUF2 (UniProt Q9BZD4) | -0.069
72 | NR3C1 isoform 3 (UniProt P04150) | 0.07
